The list is not random: actives were taken first. Their share in the collection is about 5.7%.
PI4K2A inh = blocks human PI4K2A kinase activity. purified PI4K2A, ADP-Glo luminescence, 1 h; stronger effect = lower value. 420,000 tested, 0.13% active. AID 1346378. Q9BTU6. activity change, negative = inhibition, % at 76.9 µM; in the data active = activity change below about -50%; inconclusive = mostly about -30% to -49%;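 note: -100% = wells without enzyme as full effect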
Target sequence (Q9BTU6 whole entry, looked up): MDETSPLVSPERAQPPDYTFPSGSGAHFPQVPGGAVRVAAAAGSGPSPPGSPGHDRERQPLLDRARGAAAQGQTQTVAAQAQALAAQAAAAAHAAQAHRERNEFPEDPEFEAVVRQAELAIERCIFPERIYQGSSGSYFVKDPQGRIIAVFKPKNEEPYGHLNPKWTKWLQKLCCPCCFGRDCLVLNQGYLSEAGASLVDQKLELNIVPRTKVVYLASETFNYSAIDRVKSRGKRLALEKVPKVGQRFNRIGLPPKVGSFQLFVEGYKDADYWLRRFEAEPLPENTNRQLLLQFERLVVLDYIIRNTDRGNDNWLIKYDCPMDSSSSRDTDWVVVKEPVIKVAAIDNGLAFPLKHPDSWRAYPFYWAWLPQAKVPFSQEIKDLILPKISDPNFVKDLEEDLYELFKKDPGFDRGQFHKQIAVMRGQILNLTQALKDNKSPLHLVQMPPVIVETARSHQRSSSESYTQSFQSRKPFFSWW
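Compounds are screened against recombinant PI4K2A using PI as substrate and ATP, the latter dispensed at 300 microM. Reactions run one hour at ambient temperature before ADP-Glo detection; full inhibition defined by wells lacking enzyme.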
Giardia kill = Giardia lamblia killing; Giardia lamblia trophozoite viability; activity change, % at 7.66 µM, hits read low; 340,000 tested, 0.15% active; AID 540267; in the data active = activity change below about -80%; inconclusive = between about -30% and that limit;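 note: parasites exposed to compound for two days anaerobically before the ATP read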
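Killing of trophozoites was scored by loss of ATP luminescence after a 48 hrs anaerobic exposure to compounds at 37 deg C, using 100 cells per well.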
KB-V1 MDR tox = KB-V1 MDR subline cytotoxicity; Potency, µM (series often up to 46.1 µM), most hits filed as cytotoxic; KB-V1 MDR cells viability, CellTiter-Glo, 72 h; 400,000 tested, 3.4% active; note: potency is the fitted concentration of half-maximal effect; nearly all actives have a fitted effect of over 60% in size
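Cells of the MDR subline KB-V1 are plated, dosed with compound at multiple concentrations, and incubated 72 h at 37 degrees C; CellTiter-Glo is then added and luminescence read after 10 min.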
Nrf2 block = inhibitors of Nrf2 signaling. A549 ARE-Fluc reporter, luciferase luminescence, 18-24 h. Potency, µM (titrated, usually from 46 µM), without a hit: top-dose activity change, negative = inhibition, most hits filed as inhibitors. 360,000 tested, 2.1% active. AID 504444; note: potency is the fitted concentration of half-maximal effect; nearly all actives have a fitted effect of over 60% in size
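In this cell-based qHTS, ARE-driven firefly luciferase in A549 cells reports Nrf2 activity; the luminescent signal after BugLite lysis is the measured value, with a prior CellTiter-Fluor read for cell health.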
A549 viability = counter-screen for Nrf2 inhibitors: cytotoxicity in A549 cells. A549 ARE-Fluc cells, CellTiter-Fluor viability, 18-24 h. Potency, µM (highest dose often 46 µM), without a hit: at the highest dose activity change, negative = cytotoxicity, most hits filed as inhibitors. 390,000 tested, 0.16% active. AID 504648; note: potency is the fitted concentration of half-maximal effect
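A549 ARE-Fluc cells in 5% FBS OPTI-MEM, 5000 cells/well, rested 2 h then exposed to compounds in concentration-response for 18-24 h at 37 °C. Viability by CellTiter-Fluor fluorescence (Ex 405/Em 525) after 30 min; luciferase luminescence (BugLite, 15 min, RT) read afterwards.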
KB-3-1 cytotox = KB-3-1 parental cell cytotoxicity; KB-3-1 viability, CellTiter-Glo ATP luminescence, 72 h; Potency, µM (titrated, usually from 46.1 µM), most hits filed as cytotoxic; 400,000 tested, 1.4% active; AID 1347075; note: potency is the fitted concentration of half-maximal effect; nearly all actives have a fitted effect of over 60% in size
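Using CellTiter-Glo luminescence, growth of non-resistant KB-3-1 adenocarcinoma cells is assessed 72 h after pin-tool compound addition at 37 °C. Normalized responses across the concentration series yield fitted curves.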
The depositor's hits bear a star. Unless noted, calls come from the whole dose curve; as a rule, active = well fitted curve in the direction sought with a large enough effect; inconclusive = small, poorly fitted or top-dose-only effect, or another doubt; inactive = no such curve, though single readings can be large; an effect the other way counts as inactive or inconclusive. Unless noted, % is set by controls: 0 for no effect and ±100 for the full control effect.

For Cc1oc(-c2cccc(Cl)c2)nc1CN1CCC(C(=O)NCCc2ccc(Cl)cc2)CC1 the results were PI4K2A inh 4, KB-V1 MDR tox inactive, Nrf2 block -11%, A549 viability -7% and KB-3-1 cytotox inactive.
COc1ccc(-c2cnc3c(NC=O)cc(-c4cc(OC)c(OC)c(OC)c4)cn23)cc1OC was read as PI4K2A inh -7, KB-V1 MDR tox 23µM* and KB-3-1 cytotox inconclusive.
For O=C(NC(=S)Nc1ccccc1[N+](=O)[O-])c1ccccc1Cl the results were PI4K2A inh 10, Giardia kill inconclusive, KB-V1 MDR tox inconclusive, Nrf2 block inconclusive, A549 viability 1% and KB-3-1 cytotox 13µM*.
For CC(=O)Nc1nc2ncccn2c1-c1ccc(C)cc1 the results were PI4K2A inh 5.
For COc1ccc(Cn2c(/C=C/c3ccccc3)nc3ccccc32)cc1 the results were PI4K2A inh -2, Giardia kill -27, KB-V1 MDR tox 13µM*, Nrf2 block inconclusive, A549 viability -8% and KB-3-1 cytotox inconclusive.
`O=C(OCC(=O)N1CCc2ccccc21)c1c2c(nc3ccccc13)CCCC2` gave PI4K2A inh -2, Giardia kill 9, KB-V1 MDR tox 9.2µM*, Nrf2 block inconclusive, A549 viability -1% and KB-3-1 cytotox inconclusive.
`CCOC(=O)[C@]12CCCCC/C=C\1N(Cc1ccc(OC)cc1)C(=O)[C@H]2CC(=O)NCc1ccc(OC)c(OC)c1` gave PI4K2A inh 3.
`O=CNc1cc(-c2cccc(F)c2)cn2c(-c3ccc(F)c(Cl)c3)cnc12` gave PI4K2A inh 0, KB-V1 MDR tox 23µM* and KB-3-1 cytotox inconclusive.
`COc1cc(NC(=O)C2CCN(S(=O)(=O)c3c(C)noc3/C=C/c3ccccc3F)CC2)cc(OC)c1OC` gave PI4K2A inh 0 and A549 viability inconclusive.
Cc1c(/C=N/O)sc2ccccc12 was read as PI4K2A inh 1, Giardia kill 14, KB-V1 MDR tox 21µM*, Nrf2 block -5%, A549 viability 0% and KB-3-1 cytotox inconclusive.
Screening C=CS(=O)(=O)N(Cc1nnn(Cc2ccccc2)c1Br)[C@@H](CC(C)C)C(=O)OC returned PI4K2A inh 4.
Screening Cc1cc(S(=O)(=O)N2CCN(c3ccccc3F)CC2)ccc1-n1cnnn1 returned PI4K2A inh -2, Giardia kill 13, KB-V1 MDR tox 21µM*, Nrf2 block inconclusive, A549 viability 1% and KB-3-1 cytotox inconclusive.
For COc1ccc(C2SCCN2C(=S)Nc2ccc(F)cc2)cc1 (centres undefined) the results were PI4K2A inh -2, Giardia kill 17, KB-V1 MDR tox inactive, Nrf2 block -2%, A549 viability 12% and KB-3-1 cytotox inactive.
Cc1ncc(COCc2ccccc2)c(CO)c1OCc1ccccc1 was read as PI4K2A inh -6, Giardia kill 0, KB-V1 MDR tox 18µM*, Nrf2 block 15%, A549 viability 2% and KB-3-1 cytotox inactive.
Screening Cc1ccc(NC(=O)c2cc(-c3cccs3)nc3ccccc23)c(C)c1 returned PI4K2A inh -3, KB-V1 MDR tox inactive, Nrf2 block -8%, A549 viability -2% and KB-3-1 cytotox inactive.
`CCCCn1c(NCc2cc(C)ccc2O)nc2ccccc21` gave PI4K2A inh -1, KB-V1 MDR tox inactive and KB-3-1 cytotox inactive.
Screening O=C(NC1CCC1)c1ccc(C#Cc2cccc(F)c2)nc1 returned PI4K2A inh -18.
`COc1cccc(CNC(=O)CN2C(=O)N(c3c(C)cccc3C)S(=O)(=O)c3ccccc32)c1OC` gave PI4K2A inh -1, KB-V1 MDR tox inconclusive, A549 viability -10% and KB-3-1 cytotox inactive.
For CC(OC(=O)C1CCN(S(=O)(=O)c2ccc(C(C)(C)C)cc2)CC1)C(=O)N1CCOCC1 (centres undefined) the results were PI4K2A inh 7, Giardia kill -12, KB-V1 MDR tox 16µM*, Nrf2 block 1%, A549 viability 1% and KB-3-1 cytotox inactive.
Screening CN(Cc1ccccc1)C(=O)OCc1cn(Cc2cccc(F)c2)nn1 returned PI4K2A inh 7.
For CCOC(=O)C(C)Oc1cccc2c(=O)n(CC(=O)NCc3ccccc3)ccc12 (centres undefined) the results were PI4K2A inh 1, Giardia kill 1, KB-V1 MDR tox 2.1µM*, Nrf2 block inconclusive, A549 viability 0% and KB-3-1 cytotox 1.2µM*.
COc1ccc(/C(C)=N/Nc2nc3ccccc3nc2C)cc1 was read as PI4K2A inh 0, Giardia kill -4, KB-V1 MDR tox inactive, Nrf2 block inconclusive, A549 viability 2% and KB-3-1 cytotox 15µM*.
For O=C(N/N=C/c1sc(N2CCOCC2)nc1-c1ccccc1)c1ccccc1Cl the results were PI4K2A inh -1, Giardia kill -3, KB-V1 MDR tox inactive, Nrf2 block 1%, A549 viability 2% and KB-3-1 cytotox inactive.
For COc1ccccc1-n1cnnc1SCC(=O)c1cc(C)n(Cc2cccs2)c1C the results were PI4K2A inh -1, Giardia kill 4, KB-V1 MDR tox 16µM*, Nrf2 block inconclusive, A549 viability 14% and KB-3-1 cytotox inactive.
For Cn1c(=S)c2[nH]c(SCC3CCCO3)nc2n(C)c1=O (centres undefined) the results were PI4K2A inh -4, Giardia kill -2, KB-V1 MDR tox inactive, Nrf2 block inconclusive, A549 viability 10% and KB-3-1 cytotox inconclusive.
CCOc1ccccc1N(C)C(=O)c1cc(S(=O)(=O)NCc2ccc(C)cc2)ccc1F was read as PI4K2A inh -2, KB-V1 MDR tox inactive, A549 viability -6% and KB-3-1 cytotox inconclusive.
`O=[N+]([O-])c1cc(S(=O)(=O)Nc2ccccc2)ccc1N1CCN(c2ccccc2)CC1` gave PI4K2A inh 2, Giardia kill 22, KB-V1 MDR tox inconclusive, Nrf2 block 18µM*, A549 viability inconclusive and KB-3-1 cytotox inactive.
`CCCCCc1c(C)nc(N2CCc3ccccc3C2)[nH]c1=O` gave PI4K2A inh 5, Giardia kill 2, KB-V1 MDR tox inactive, Nrf2 block 2%, A549 viability 11% and KB-3-1 cytotox inactive.
`Cc1ccc(NC(=O)COC(=O)C2(C)CC2(Cl)Cl)cc1S(=O)(=O)N1CCOCC1` (centres undefined) gave PI4K2A inh -3, Giardia kill -6, KB-V1 MDR tox inactive, Nrf2 block 10%, A549 viability -2% and KB-3-1 cytotox inactive.

Bioassay records: PubChem, National Center for Advancing Translational Sciences (NCATS)
